The text below walks through data of PubChem BioAssay (NCATS).

Structures are written as SMILES. Records with an inconclusive call do not appear. The source made the active and inactive calls. Unless noted, calls come from the whole dose curve; as a rule, active = well fitted curve in the direction sought with a large enough effect; inconclusive = small, poorly fitted or top-dose-only effect, or another doubt; inactive = no such curve, though single readings can be large; an effect the other way counts as inactive or inconclusive.

Assay [1] deals with Glucocorticoid receptor (Homo sapiens) (UniProt P04150). In words: GR-GFP Redistribution (AID 450;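 active = compounds whose dose series gives a full or clear partial fitted curve of increased nuclear translocation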; note: potency is the fitted concentration of half-maximal effect). The note with it: U2OS GR-GFP nuclear translocation, laser cytometry, 2 h.
Assay [2] has the same target. As to the kind of experiment: GR-EFC Redistribution (AID 451; calls by dose curve; note: potency is the fitted concentration of half-maximal effect). Particulars: CHO-K1 GR-EFC translocation, beta-gal luminescence, 2 h. Summed up: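 CHO-K1 cells stably expressing nuclear-localized β-gal enzyme acceptor and GR fused C-terminally to the enzyme donor fragment; ligand-driven nuclear translocation restores β-gal by complementation. Compounds titrated up to 46 uM final, 2 h at 37 °C; luminescence read.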

The target in assay [3] is 3',5'-cyclic-AMP phosphodiesterase 4B (Homo sapiens) (UniProt Q07343). As to the kind of experiment: qHTS Assay for Inhibitors of PDE-IV (AID 607; active = well fitted activation curve with a large enough effect in the main read-out, with a control signal flat, not every such curve was filed as active; note: % of control where 0% means no effect). Summed up: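 HEK293 ACTOne cells with CNG channel (1000/well), endogenous PDE4; membrane potential dye, compounds up to 22.9 uM final. Fluorescence Ex 535/Em 590; RO 20-1724 (100 uM final) as reference.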
For orientation: qHTS replaces the single test concentration by a dilution series.

In assay [4] the target is DNA dC->dU-editing enzyme APOBEC-3G (Homo sapiens) (UniProt Q9HC16). In words: qHTS for inhibitors of Vif-A3G interactions: Validation (AID 588379). Note: 0% is about no effect. Summed up:
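HeLa cells stably expressing Vif and A3G-eYFP, 700 cells/well, incubated overnight at 37 deg C, then exposed to compound overnight at 37 deg C. Inhibition of Vif-mediated degradation read as increased yellow fluorescence (Ex 488/Em 500-530) by laser-scanning cytometry.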

Assay [5] can be described thus: qHTS for Inhibitors of the vitamin D receptor (VDR): Hit Validation using a Texas Red Assay (AID 602201). Note: potency is the fitted concentration of half-maximal effect. Particulars: VDR coregulator binding, Texas Red fluorescence polarization; agonist-bound VDR ligand-binding domain. Summed up: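 Fluorescence polarization (Ex 595/Em 615 nm) of Texas Red (7 nM) with 1.5 uM VDR-LBD and LG19078 (final concentrations). Compounds were incubated for 2 hours at room temperature.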

In assay [6] the test system is Zika virus NS2B-NS3 protease. In words: Primary screen GU AMC qHTS for Zika virus inhibitors (AID 1347154).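 Note: 0% = no-inhibitor control and -100% = no-enzyme control; nearly all actives have a fitted effect of over 70% in size.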 A digest of the protocol:
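Unlinked Zika NS2B hydrophilic domain/NS3 protease domain noncovalent complex (25 nM final) in 10 mM Tris-HCl pH 8.0, 0.01% Tween 20, with AMC peptide substrate. Fluorescence (ex 340, em 450 nm) change over 15 min, room temperature; percent inhibition fitted to 4-parameter Hill equation.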

Assay [7] concerns the target Cytochrome P450 1A2 (Homo sapiens) (UniProt P05177). As to the kind of experiment: p450-cyp1a2 (AID 410; calls by dose curve; note: potency is the fitted concentration of half-maximal effect). A digest of the protocol:
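Inhibition was calculated relative to 57 uM furafylline (full inhibition). The reaction used human CYP1A2 at 20nM with Luciferin-ME at its Km, 100uM, driven by an NADPH-regenerating system for 60 min at room temperature.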

For assay [8], the target named is Mitogen-activated protein kinase 10 (Mus musculus) (UniProt Q61831). As to the kind of experiment: JNK3 AlphaScreen Assay (AID 530; active = well fitted curve in either direction with a large enough effect, not every such curve was filed as active;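 note: kinase came from lysate of stimulated human HepG2 cells; signal reports phosphorylation of biotinylated GST-cJun 1-79 at Ser73 with 10 µM ATP; % is set by controls: 0 for no effect and ±100 for the full control effect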). Summed up: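 JNK3 came from HepG2 lysates pre-activated with IL-1beta and TNF-alpha and phosphorylated biotinylated GST-cJun (1-79) at 10 uM ATP, pH 7.6, room temperature. Compounds were titrated. AlphaScreen signal used anti-phospho-cJun (Ser73) antibody.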
Background: Alpha assays give light when donor and acceptor beads are brought close together.

The target in assay [9] is Ubiquitin carboxyl-terminal hydrolase 1 (Homo sapiens) (UniProt O94782). In words: Inhibitors of USP1/UAF1: Pilot qHTS (AID 504865).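 Note: rhodamine fluorescence freed from ubiquitin-rhodamine substrate followed over time; top concentration of the series differs between compounds; % is set by controls: 0 for no effect and ±100 for the full control effect; nearly all actives have a fitted effect of over 35% in size.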 A digest of the protocol: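 Kinetic fluorescence assay: 1nM USP1/UAF1, 15 min compound preincubation, then 150nM Ub-Rho; 480/540 nm.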
Assay [10] is described as follows: qHTS profiling for inhibitors of Plasmodium falciparum (3D7) proliferation (AID 743322).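 Note: infected erythrocytes exposed to compound for 72 h before lysis; 100% = DMSO vehicle wells and 0% = 0.29 µM artemisinin.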 The note with it: P. falciparum 3D7 proliferation; at 28.7 µM (top of the series). A digest of the protocol:
(§1)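 Erythrocytes infected with P. falciparum (0.3% parasitemia, 2.5% hematocrit) incubated with compounds 72 h at 37 C, 5% CO2. Lysis with saponin/Triton buffer containing SYBR Green I, overnight at room temperature in the dark; DNA fluorescence (485/535 nm) normalised to 0.29 uM artemisinin and DMSO.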

Assay [11] in a line: qHTS profiling for inhibitors of Plasmodium falciparum (DD2) proliferation (AID 743323; call rule not given here). The note with it: lower = more inhibition; at 28.7 µM (top of the series). Summed up:
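P. falciparum Dd2-infected erythrocytes (0.3% parasitemia, 2.5% hematocrit) exposed 72 h at 37 C, 5% CO2. Lysis with SYBR Green, overnight at room temperature, fluorescence 485/535 nm; normalized to 0.29 uM artemisinin and DMSO.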

Assay [12] is described as follows: qHTS profiling for inhibitors of Plasmodium falciparum (HB3) proliferation (AID 743324).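 Note: 100% = DMSO vehicle wells and 0% = artemisinin-treated control wells.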 Particulars: Plasmodium falciparum HB3 blood-stage proliferation; at 28.7 µM (top of the series). Summed up: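 P. falciparum HB3 grown in erythrocytes (0.3% parasitemia, 2.5% hematocrit final) with compound for 72 h at 37 C, 5% CO2. Parasite DNA detected by SYBR Green after saponin/triton lysis overnight; normalized to 0.29 uM artemisinin and DMSO.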

Assay [13] is described as follows: qHTS profiling of the MIPE4 collection as inhibitors of Plasmodium falciparum (3D7) proliferation (AID 743344; call rule not given here;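 note: scaled between DMSO vehicle wells and 0.29 µM artemisinin as full inhibition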). The note with it: P. falciparum 3D7 in erythrocytes, SYBR Green DNA fluorescence, 72 h; at 28.5 µM (top of the series). A digest of the protocol: as §1
Assay [14] can be described thus: qHTS profiling of the MIPE4 collection as inhibitors of Plasmodium falciparum (DD2) proliferation (AID 743345; call rule not given here). The note with it: P. falciparum Dd2 in erythrocytes, SYBR Green DNA, 72 h; at 28.5 µM (top of the series). Summed up: as §1
A short description of assay [15]: qHTS profiling of the MIPE4 collection as inhibitors of Plasmodium falciparum (DD2) proliferation (Rep 2) (AID 743346; call rule not given here). The note with it: P. falciparum Dd2 in erythrocytes, SYBR Green DNA, 72 h; at 28.5 µM (top of the series). A digest of the protocol: as §1
Assay [16] is described as follows: qHTS profiling of the MIPE4 collection as inhibitors of Plasmodium falciparum (HB3) proliferation (AID 743347; call rule not given here;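 note: plate controls were DMSO vehicle wells for no effect and artemisinin wells for full effect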). The note with it: P. falciparum HB3 in erythrocytes, SYBR Green DNA, 72 h; at 28.5 µM (top of the series). Summed up:
as §1

Assay [17] concerns the target Cytochrome P450 3A4 (Homo sapiens) (UniProt P08684). In words: qHTS Assay for Activators of Cytochrome P450 3A4 (AID 885). Note: nearly all actives have a fitted effect of over 65% in size. A digest of the protocol: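 Human CYP3A4 (20 nM) with Luciferin-PPXE at 25 uM (its KM) in 200 mM KPO4; 10 min compound preincubation, then NADPH regeneration and 60 min reaction at RT. Luciferin read by luminescence; normalized to 57 uM ketoconazole full inhibition.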

Assay [18] deals with Cytochrome P450 2D6 (Homo sapiens) (UniProt P10635). As to the kind of experiment: qHTS Assay for Inhibitors and Substrates of Cytochrome P450 2D6 (AID 891). Note: potency is the fitted concentration of half-maximal effect; nearly all actives have a fitted effect of over 60% in size. A digest of the protocol:
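Human CYP2D6 (5 nM) with 30 uM Luciferin-ME EGE (at Km) in 100 mM KPO4, compound preincubated 10 min, then NADPH regeneration system for 60 min at room temperature. Luciferin read by luminescence; normalized to 1.43 uM quinidine.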

In assay [19] the target is Cytochrome P450 2C19 (Homo sapiens) (UniProt P33261). As to the kind of experiment: qHTS Assay for Inhibitors and Substrates of Cytochrome P450 2C19 (AID 899). Note: potency is the fitted concentration of half-maximal effect; nearly all actives have a fitted effect of over 60% in size. Summed up:
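NADPH-dependent conversion of Luciferin-H EGE (10uM, at KM) by 5nM enzyme in 50mM KPO4, 60 min at 37C following 10 min compound preincubation. Stopped with luciferin detection buffer; luminescence read after 20 min.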

DNA dC->dU-editing enzyme APOBEC-3G (Homo sapiens), sequence (Q9HC16 whole entry, looked up): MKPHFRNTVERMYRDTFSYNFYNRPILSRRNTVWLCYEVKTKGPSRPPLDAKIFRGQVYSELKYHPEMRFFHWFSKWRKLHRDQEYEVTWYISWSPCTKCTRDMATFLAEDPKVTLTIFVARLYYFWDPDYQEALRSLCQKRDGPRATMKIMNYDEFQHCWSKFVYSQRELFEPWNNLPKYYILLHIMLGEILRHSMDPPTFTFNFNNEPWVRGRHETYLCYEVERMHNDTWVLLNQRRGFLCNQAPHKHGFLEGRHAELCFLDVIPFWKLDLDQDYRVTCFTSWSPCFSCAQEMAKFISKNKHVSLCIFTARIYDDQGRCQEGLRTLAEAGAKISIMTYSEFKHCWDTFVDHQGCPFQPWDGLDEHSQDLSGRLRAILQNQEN
Glucocorticoid receptor (Homo sapiens), sequence (P04150 whole entry, looked up, the tested form may be a part): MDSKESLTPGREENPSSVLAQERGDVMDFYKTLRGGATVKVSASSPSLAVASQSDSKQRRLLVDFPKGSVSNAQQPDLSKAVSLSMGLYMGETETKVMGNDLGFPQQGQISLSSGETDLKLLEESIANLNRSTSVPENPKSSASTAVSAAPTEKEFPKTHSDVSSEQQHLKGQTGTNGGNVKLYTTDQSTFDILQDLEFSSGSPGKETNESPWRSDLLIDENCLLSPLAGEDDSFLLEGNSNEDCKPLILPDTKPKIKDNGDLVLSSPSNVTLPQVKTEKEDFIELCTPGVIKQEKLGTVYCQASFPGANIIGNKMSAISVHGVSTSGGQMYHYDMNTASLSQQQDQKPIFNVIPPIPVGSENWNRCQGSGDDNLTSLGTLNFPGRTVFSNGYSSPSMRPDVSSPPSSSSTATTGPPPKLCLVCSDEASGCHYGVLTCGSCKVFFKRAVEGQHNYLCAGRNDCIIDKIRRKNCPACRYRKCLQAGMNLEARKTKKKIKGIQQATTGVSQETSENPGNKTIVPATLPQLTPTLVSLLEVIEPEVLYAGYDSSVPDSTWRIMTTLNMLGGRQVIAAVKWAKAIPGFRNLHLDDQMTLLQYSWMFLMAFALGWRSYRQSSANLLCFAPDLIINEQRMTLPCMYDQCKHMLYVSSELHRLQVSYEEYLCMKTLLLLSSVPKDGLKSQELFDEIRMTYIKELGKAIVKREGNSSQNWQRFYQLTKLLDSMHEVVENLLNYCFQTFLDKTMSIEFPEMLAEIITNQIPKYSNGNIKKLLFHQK
3',5'-cyclic-AMP phosphodiesterase 4B (Homo sapiens), sequence (Q07343 whole entry, looked up): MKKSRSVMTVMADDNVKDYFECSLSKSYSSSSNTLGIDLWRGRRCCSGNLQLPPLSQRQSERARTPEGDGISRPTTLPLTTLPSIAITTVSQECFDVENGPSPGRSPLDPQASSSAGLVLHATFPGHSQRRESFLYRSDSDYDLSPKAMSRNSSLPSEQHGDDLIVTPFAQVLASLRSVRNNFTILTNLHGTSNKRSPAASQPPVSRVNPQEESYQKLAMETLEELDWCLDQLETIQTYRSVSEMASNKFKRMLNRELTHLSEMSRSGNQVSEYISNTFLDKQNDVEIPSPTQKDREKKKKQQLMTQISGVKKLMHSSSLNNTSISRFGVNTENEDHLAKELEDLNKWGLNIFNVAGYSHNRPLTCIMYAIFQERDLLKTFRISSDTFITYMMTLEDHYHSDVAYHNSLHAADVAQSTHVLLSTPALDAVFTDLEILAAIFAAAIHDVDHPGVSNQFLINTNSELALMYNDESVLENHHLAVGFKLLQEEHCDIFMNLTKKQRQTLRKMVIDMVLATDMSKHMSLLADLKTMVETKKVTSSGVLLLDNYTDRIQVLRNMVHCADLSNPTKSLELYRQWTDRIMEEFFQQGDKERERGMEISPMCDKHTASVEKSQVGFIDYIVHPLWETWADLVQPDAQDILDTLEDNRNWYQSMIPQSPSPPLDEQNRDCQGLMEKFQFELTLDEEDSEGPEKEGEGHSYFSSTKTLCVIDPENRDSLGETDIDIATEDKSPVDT
Cytochrome P450 1A2 (Homo sapiens), sequence (P05177 whole entry, looked up): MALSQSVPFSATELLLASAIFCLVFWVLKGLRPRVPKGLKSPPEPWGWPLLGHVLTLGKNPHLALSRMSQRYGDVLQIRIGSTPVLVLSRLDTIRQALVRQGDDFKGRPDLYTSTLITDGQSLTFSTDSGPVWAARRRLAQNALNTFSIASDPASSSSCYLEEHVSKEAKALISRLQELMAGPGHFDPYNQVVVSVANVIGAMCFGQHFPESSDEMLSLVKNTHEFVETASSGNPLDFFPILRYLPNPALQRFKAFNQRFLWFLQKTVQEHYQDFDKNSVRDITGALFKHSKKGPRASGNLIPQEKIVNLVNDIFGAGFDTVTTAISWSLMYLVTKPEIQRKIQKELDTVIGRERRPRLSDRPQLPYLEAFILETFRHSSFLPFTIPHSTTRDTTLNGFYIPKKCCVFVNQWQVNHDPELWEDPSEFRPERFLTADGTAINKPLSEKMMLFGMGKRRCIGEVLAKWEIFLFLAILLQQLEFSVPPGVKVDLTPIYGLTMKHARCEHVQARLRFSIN
Cytochrome P450 2D6 (Homo sapiens), sequence (P10635 whole entry, looked up): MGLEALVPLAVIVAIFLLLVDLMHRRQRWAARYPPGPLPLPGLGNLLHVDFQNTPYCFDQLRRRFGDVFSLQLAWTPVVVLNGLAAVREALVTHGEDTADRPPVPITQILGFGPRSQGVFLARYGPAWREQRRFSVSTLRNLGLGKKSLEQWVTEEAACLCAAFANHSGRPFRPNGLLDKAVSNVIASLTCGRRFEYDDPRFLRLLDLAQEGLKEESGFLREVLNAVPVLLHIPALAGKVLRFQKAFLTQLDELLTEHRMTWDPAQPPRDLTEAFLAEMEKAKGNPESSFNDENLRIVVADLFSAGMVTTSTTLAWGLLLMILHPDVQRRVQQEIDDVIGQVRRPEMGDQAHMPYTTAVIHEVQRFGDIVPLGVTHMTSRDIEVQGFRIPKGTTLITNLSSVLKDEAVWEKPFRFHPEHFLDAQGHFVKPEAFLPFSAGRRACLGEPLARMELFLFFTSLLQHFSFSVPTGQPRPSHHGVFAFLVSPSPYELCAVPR
Ubiquitin carboxyl-terminal hydrolase 1 (Homo sapiens), sequence (O94782 whole entry, looked up): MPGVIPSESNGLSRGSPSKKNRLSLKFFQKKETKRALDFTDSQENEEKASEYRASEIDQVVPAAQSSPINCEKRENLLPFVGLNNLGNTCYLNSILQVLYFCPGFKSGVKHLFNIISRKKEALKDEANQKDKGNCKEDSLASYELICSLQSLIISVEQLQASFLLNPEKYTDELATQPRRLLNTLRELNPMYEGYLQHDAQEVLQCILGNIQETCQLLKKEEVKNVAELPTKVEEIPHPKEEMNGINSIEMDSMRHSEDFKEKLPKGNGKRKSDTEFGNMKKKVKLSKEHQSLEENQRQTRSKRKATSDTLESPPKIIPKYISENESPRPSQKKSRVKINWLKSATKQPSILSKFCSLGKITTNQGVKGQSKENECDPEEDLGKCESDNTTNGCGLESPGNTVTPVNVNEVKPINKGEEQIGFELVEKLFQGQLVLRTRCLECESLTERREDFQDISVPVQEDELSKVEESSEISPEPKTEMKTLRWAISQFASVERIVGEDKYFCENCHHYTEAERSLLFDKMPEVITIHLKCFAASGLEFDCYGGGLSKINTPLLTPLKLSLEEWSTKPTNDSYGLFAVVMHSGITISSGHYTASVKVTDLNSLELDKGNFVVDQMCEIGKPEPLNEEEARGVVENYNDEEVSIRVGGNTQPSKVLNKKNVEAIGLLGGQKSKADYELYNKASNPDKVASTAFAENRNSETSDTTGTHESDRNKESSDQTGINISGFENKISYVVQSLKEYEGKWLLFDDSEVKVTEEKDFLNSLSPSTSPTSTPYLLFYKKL
Cytochrome P450 2C19 (Homo sapiens), sequence (P33261 whole entry, looked up): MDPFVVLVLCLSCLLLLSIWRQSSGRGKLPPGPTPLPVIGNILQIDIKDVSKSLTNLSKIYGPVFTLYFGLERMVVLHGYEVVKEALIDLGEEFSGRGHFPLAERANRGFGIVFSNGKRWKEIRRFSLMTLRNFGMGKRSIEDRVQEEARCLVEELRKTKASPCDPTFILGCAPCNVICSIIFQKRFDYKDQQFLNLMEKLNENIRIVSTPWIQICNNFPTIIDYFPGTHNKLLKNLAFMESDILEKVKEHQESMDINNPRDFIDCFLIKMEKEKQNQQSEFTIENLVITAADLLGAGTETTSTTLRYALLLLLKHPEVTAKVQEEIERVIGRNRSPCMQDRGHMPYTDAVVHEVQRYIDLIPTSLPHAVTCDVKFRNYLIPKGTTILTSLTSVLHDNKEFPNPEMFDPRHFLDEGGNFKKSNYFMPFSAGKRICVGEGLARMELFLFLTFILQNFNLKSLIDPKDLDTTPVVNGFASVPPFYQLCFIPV
Cytochrome P450 3A4 (Homo sapiens), sequence (P08684 whole entry, looked up): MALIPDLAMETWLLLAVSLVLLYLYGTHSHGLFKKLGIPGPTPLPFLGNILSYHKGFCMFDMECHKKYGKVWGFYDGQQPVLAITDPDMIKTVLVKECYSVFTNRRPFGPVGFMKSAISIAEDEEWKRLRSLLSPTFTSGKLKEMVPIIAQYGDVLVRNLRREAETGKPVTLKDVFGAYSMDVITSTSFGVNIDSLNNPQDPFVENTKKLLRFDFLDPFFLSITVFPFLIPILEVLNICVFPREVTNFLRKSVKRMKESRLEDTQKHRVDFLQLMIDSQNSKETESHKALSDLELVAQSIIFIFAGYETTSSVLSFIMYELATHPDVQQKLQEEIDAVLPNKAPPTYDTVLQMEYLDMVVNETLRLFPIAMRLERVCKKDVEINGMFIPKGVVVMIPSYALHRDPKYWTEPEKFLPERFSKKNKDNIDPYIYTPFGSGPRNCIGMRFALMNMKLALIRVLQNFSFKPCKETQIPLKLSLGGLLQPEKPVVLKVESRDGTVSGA

Turning to `COc1cc2c(cc1OC)-c1cc3nc4ccccc4nc3n1C(C)(C)C2`, the Potency in [1] is > 46 µM (inactive); in assay [2], > 46 µM (inactive); in assay [5], 12.6 µM (active). For the same compound, the Potency result in [3], in assay [4] and in [6] was “inactive” each time.

Consider `N#C[C@H](Cc1ccc(O)cc1)c1ccc(O)cc1`, for which, in assay [7], the Potency was 12.6 µM (active). For the same compound, the Potency entry in assay [8], in assay [3], in assay [9], in [4] and in [6] was “inactive” in each case.

Take `CC(C)N=C(N)N=C(N)Nc1ccc(Cl)cc1`: the remaining parasite growth % (stronger effect = lower value) in assay [10] is -0.519%. The compound further yielded an activity, percent of control in assay [11] of 0.237%. Further, the remaining proliferation (% of control), lower = more inhibition in assay [12] came out at 0.187%. The same compound gave a parasite growth, % of DMSO control in [13] of 5.61%. Besides, the parasite growth remaining, % of DMSO control (lower = more inhibition) in assay [14] is 7.67%. The parasite growth, % of control (lower = inhibition) in assay [15] was determined as 12.7%. Moreover, in assay [16], the growth, % of control came out at 3.71%. In assay [6], the Potency entry was “inactive”.

As for `Cc1ccc(S(=O)(=O)/C=C\C#N)cc1`, the Potency in assay [7] is 3.98 µM (active); in [1], > 46 µM (inactive); in assay [2], > 46 µM (inactive); in assay [18] it was 0.0158 µM (active); in assay [19], 5.01 µM (active). The Potency entry in [17], in assay [4] and in [6] was “inactive” throughout.

Take `CCCCCCCCCCCCCCCCCCc1ccc(C(=O)/C=C\C(=O)O)cc1`: the Potency in assay [1] and in [2] was > 46 µM (inactive) each time. Also, the Potency entry in assay [8], in assay [4] and in [6] was “inactive” in each case.
